Experimental findings from PubChem BioAssay AID485275 (NMMLSC, 2010) are described below.

Molecules are shown by their SMILES. The campaign covered roughly 330,000 compounds. About 1,400 (0.42%) were called active. The full list was thinned out, with actives kept by preference. A number with no mark means an inactive call.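 Rule for the calls: active = plate passing quality check with inhibition over a set limit, or well fluorescence over plate mean plus 4 SD; inactive = the rest.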

This experiment in a line: inhibitors of Candida efflux pumps in yeast, primary screen, S. cerevisiae, Nile Red, multiplex (AID 485275).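 Note: Nile Red retained in pooled yeast measured as flow cytometry median fluorescence; 0% = buffer negative control and 100% = Enniatin B positive control; higher means more Nile Red kept so more efflux inhibition.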 The conditions noted are these: S. cerevisiae Candida pump triplex, at 10 µM, hits give high values.
Consider `CCOc1ccc(C2/C(=C(/O)c3ccc4c(c3)CC(C)O4)C(=O)C(=O)N2CCCn2ccnc2)cc1` (configuration not stated), for which the inhibition (in general, the drop in the measured response relative to a control, in per cent) was 4.24% (active).
For `O=C(COC(=O)c1ccc(N2CCCC2=O)cc1)c1ccc(OC(F)F)cc1`, the inhibition was 0.24%.
Then `COc1cc(OC)cc(-c2sc3ccc(OC)cc3c2-c2ccc3cc[nH]c3c2)c1`, with -0.09%.
On to `O=C(NCc1nnc(SCC(=O)N2CCCCCC2)o1)c1ccc(F)cc1`, for which the inhibition was -0.18%.
Then `CC1CCc2c(sc(NC(=O)c3ccc(Cn4cc(Br)cn4)o3)c2C(N)=O)C1` (configuration not stated), with 0.29% (active); and `O=C(NCC(=O)N1CCN(c2ncc(C(F)(F)F)cc2Cl)CC1)c1ccc(Br)o1`, with -0.34%; and `CCCn1c(O)c(CN2CCCC(C)C2)c(C)c(C#N)c1=O` (configuration not stated), with -0.15%.
The value for `O=C(COc1ccc(/C=N/NC(=O)c2ccc(O)cc2)cc1)Nc1ccc([N+](=O)[O-])cc1` was -0.1%; that for `CN=C(c1ccccc1)c1c(C)cccc1C` was 23.6% (active).
Then `Cc1cccc(-n2c(C)cc(/C=N\NC(=O)c3cccs3)c2C)c1`, with -0.56%; and `Cc1ccccc1OCC(=O)Nc1nc(C)c(C(=O)N(C)C)s1`, with -0.09%; and `Cc1ccc(-n2c(SCC(=O)Nc3ncc(Cl)cc3Cl)nc3ccccc32)cc1`, with 0.75%.
Turning to `CSCCC(NC(=O)c1ccccc1)C(=O)N1CCCCCCC1` (configuration not stated), the inhibition was 0.05%.
The value for `CC1CCCC(N2CCN(C(=O)c3ccc(F)cc3)CC2)C1` (configuration not stated) was -0.1%.
Then `O=C(OCc1ccc(Br)cc1)c1cccc(-c2nnc(-c3ccccc3)o2)c1`, with 0.06%; and `O=C(c1ccc(F)cc1)N1CCC(n2nnc3ccccc32)CC1`, with -0.14%; and `C[n+]1ccc(/C=C/c2c[nH]c3ccccc23)cc1`, with 2.57% (active).
The value for `Nc1ccc(N=Nc2ccccc2Cl)c(N)n1` was 0.15%; that for `Cn1c(N)c(C(=O)COC(=O)COc2ccc(Cl)cc2)c(=O)n(C)c1=O` was 0%; that for `CCCCN1C(=O)CCC(C(=O)O)C1c1ccc(OC)cc1` (configuration not stated) was 0.12%.
`COc1ccc(C(=O)NC(=S)Nc2ccccc2N2CCN(S(C)(=O)=O)CC2)cc1OC`: the inhibition was 0.06%.
The value for `CCn1c(=O)c(C(=O)NCc2ccc3c(c2)OCO3)c(O)c2ccccc21` was -0.11%; that for `Cc1ccc2[nH]c3c(=O)n(CC(=O)NCCc4ccc(Cl)cc4)ncc3c2c1` was 0.66% (active).
The value for `COc1ccc(N(CC(=O)NCC2CCCO2)C(=O)CCC(=O)Nc2nccs2)c(OC)c1` (configuration not stated) was 0.02%; that for `O=C(OCC(=O)c1c[nH]c2ccccc12)c1cccc(O)c1` was 0.55%.
In the case of `CC1=C(/C=C/C(C)=C/C=C/C(C)=C/C=C/C=C(C)/C=C/C=C(C)/C=C/C2=C(C)CCCC2(C)C)C(C)(C)CCC1`, the inhibition is 0.08%.
The value for `COc1ccc(-c2sc3ccccc3c2-c2ccc(OCCN3CCOCC3)cc2)cc1` was 0.31%; that for `Cc1cccc(OCCC(=O)OCc2csc(CC(=O)Nc3ccccc3C)n2)c1` was 0.08%.
On to `O=C(NN1C(=O)C2CCCCC2C1=O)c1ccco1` (configuration not stated), for which the inhibition was -0.1%.
Then `CCOC(=O)CNC(=O)/C=C/c1c(Cl)cccc1Cl`, with -1.16%; and `O=c1[nH]c2ccccc2n2c(-c3ccccc3)nnc12`, with 0.01%; and `COc1ccccc1N=C1SC(C)CN1C(=O)C1CCC1` (configuration not stated), with 0.03%.
The value for `COc1ccc(C(=O)NC2CC(C)(C)Cc3c2cnn3-c2ccccc2)c(OC)c1` (configuration not stated) was 1.15% (active).
The value for `COc1ccccc1-c1sc2ccccc2c1-c1ccc(Br)nc1` was -0.34%.
As to `CCOc1ccccc1C1CC(c2cccc(NS(C)(=O)=O)c2)=NN1C(=O)c1ccccc1` (configuration not stated), the inhibition was -0.18%.
The value for `CCOc1ccc(N2C(=O)CN(c3cccc4ccccc34)C2=S)cc1` was -0.04%.
The value for `Cc1cc(/C=N/NC(=O)CC2(C)OCCO2)c(C)n1-c1ccc(Cl)c(Cl)c1` was 1.6% (active); that for `Cc1cccc(CCNC(=O)Cn2ncc3c([nH]c4ccc(C)cc43)c2=O)c1` was 0.33%.
Then `CC1CC(C)CN(C(=O)C2CC(=O)N(c3ccc(F)cc3)C2)C1` (configuration not stated), with -0.06%.
Take `COC(C(=O)Nc1ccc(C(C)=O)cc1)c1ccccc1` (configuration not stated): the inhibition is -0.08%.
In the case of `CN1C(=O)/C(=C/c2ccco2)SC1=Nc1cccc(C(=O)O)c1`, the inhibition is -0.02%.
For the compound `COc1ccc2cc(C3=CC(=O)C[C@H](c4ccc5c(c4)OCO5)C3)ccc2c1`, the inhibition is -0.01%.
Then `CCOC(=O)C1CCN(C(c2cc3cc(C)cc(C)c3[nH]c2=O)c2nnnn2C2CCCCC2)CC1` (configuration not stated), with 0.07%.
Take `CN(C)c1nc2n(c(=O)n1)CCO2`: the inhibition was 0.06%.
Then `Cc1csc(NC(=O)c2ccc(C)s2)n1`, with 0.06%.
The value for `Cc1ccc(C)c(NC(=O)C(OC(=O)c2ccc(C)s2)c2ccccc2)c1` (configuration not stated) was -0.08%; that for `O=C(CCCN1C(=O)CSc2ncccc21)N1CCN(c2cccc(C(F)(F)F)c2)CC1` was 0.01%; that for `Cc1ccc(C(=O)NC(=S)Nc2ccc(N3CCOCC3)cc2)cc1` was 0%.
Then `Cc1cccc(NC(=O)C2CCCN2S(=O)(=O)c2ccc(F)cc2)c1C` (configuration not stated), with -0.01%; and `COc1ccc(C(=O)C2CCCN(Cc3cccn3-c3ccccn3)C2)c(C)c1` (configuration not stated), with 0.98% (active).
With `CCn1c(/C=C/c2ccc([N+](=O)[O-])o2)nc2ccccc2c1=O`, the inhibition is 1.26% (active).
Then `CC(C)(C)OC(=O)N1CCC(C(=O)NNC(=O)c2ccc(Cl)cc2Cl)CC1`, with -0.04%.
Then `COCCCN1C(=O)C(=O)/C(=C(/O)c2ccc3c(c2)CC(C)O3)C1c1cccnc1` (configuration not stated), with 0.03%; and `O=C(/C=C/c1c(Cl)cccc1Cl)NCc1ccccc1`, with 24.9% (active).
The value for `O=C(N/N=C/C=C/c1ccccc1)C1CC1(c1ccccc1)c1ccccc1` (configuration not stated) was -0.21%; that for `COc1ccc(CCNC(=O)C(=O)NCC2OCCN2S(=O)(=O)c2ccc(F)cc2)cc1OC` (configuration not stated) was 0.07%; that for `COc1c(C(C)C)oc2cc3oc(=O)ccc3cc12` was 0%.
For `CCCc1nc(N2CCN(C)CC2)c2sc(=S)n(-c3ccccc3)c2n1`, the inhibition was 0.75% (active).
The value for `O=C(CC(=O)N/N=C\c1cccc(Cl)c1Cl)NCc1ccccc1` was 0.27%.
For the compound `CCCc1nc(-c2ccccc2O)n(-c2ccccc2)n1`, the inhibition was 0.2%.
Turning to `O=C1CC(NNc2ccccc2)C(=O)N1c1cccc(Cl)c1` (configuration not stated), the inhibition was 0.07%.
`Clc1cccc(-c2nc3nc4ccccc4nc3n2Cc2ccco2)c1`: the inhibition was -0.17%.
Then `CCCNC(=O)N1CCC(c2ccc3c(c2)OCO3)CC1`, with 0.01%.
The value for `CN(C)S(=O)(=O)c1cc(C(=O)Nc2ccn(C)n2)c(Cl)cc1Cl` was 52.3% (active); that for `O=C(COC(=O)COc1cc(Cl)c(Cl)cc1Cl)NC1CC1` was 0.12%.
`CCn1c(=O)c(=O)n(CC)c2cc(S(=O)(=O)N3CCc4ccccc43)ccc21`: the inhibition was -0.1%.
Turning to `CCOc1ccccc1C1NC(=O)NC(C)=C1C(=O)OCc1ccco1` (configuration not stated), the inhibition is 0.02%.
As for `Cc1ccc(C(=O)NCC(c2cccs2)N(C)C)cc1S(=O)(=O)N1CCOCC1` (configuration not stated), the inhibition was 0.37%.
For the compound `CCOc1ccc(CCNC(=O)Nc2ccccc2)cc1OCC`, the inhibition is -0.23%.
The value for `Cc1cc(C(=O)Nc2ccc(C)c(S(=O)(=O)N3CCOCC3)c2)c2ccccc2n1` was 1.11% (active); that for `CCOC(=O)c1c(N=CN(C)C)c(C#N)c2n1CCCC2` was -0.18%; that for `O=C(CNCc1ccc(F)cc1)Nc1ccccc1-c1ccccc1` was -0.07%.
The value for `O=C1c2ccccc2[C@@H]2C[C@@H](O)[C@H](Nc3ccccc3Cl)CCN12` was 0.16%.
Then `CCOC(=O)C1(Cc2cccc(OC)c2)CCCN(C(=O)CCSC)C1` (configuration not stated), with 0.41%; and `CCOc1ccccc1/C=c1\sc2nc(-c3ccco3)nn2c1=O`, with 3.16% (active); and `CC(C)C(=O)N1CCN(c2nc(-c3ccccc3)c3c(c2C#N)CC(C)(C)OC3)CC1`, with -0.13%.
Regarding `COc1ccccc1-c1sc2ccccc2c1-c1ccc(C(C)=O)cc1`, the inhibition is -0.1%.
Regarding `CCN(CC)CCNC(=O)CCCCCn1c(=O)[nH]c2cc(C(=O)OC)ccc2c1=O`, the inhibition is -0.02%.
Then `CSCCC(NS(=O)(=O)c1ccc(C)cc1)C(=O)N1CCCC1` (configuration not stated), with 1.45% (active); and `Cc1ccc(-c2csc(NC3OC(=O)c4ccccc43)n2)cc1` (configuration not stated), with 0.03%.
The value for `CN(CCNC(=O)c1cc2c(-c3ccccc3F)nn(C)c2s1)C1CCCCC1` was 0%; that for `C=CC[n+]1c(-c2ccc(C)cc2)csc1NNC(=O)Nc1ccccc1` was -0.18%; that for `O=C(NCCc1ccccn1)c1cc(-c2ccc(Cl)cc2)nc2ccccc12` was 0.18%.
Then `CC12CCC(C(=O)N(c3cccc(Cl)c3)C1=O)C2(C)C` (configuration not stated), with 10.2% (active); and `CCC(Cc1ccccc1)NS(=O)(=O)c1ccc2c(c1)NC(=O)CS2` (configuration not stated), with -0.01%; and `O=C(COc1ccc(Cl)cc1)Nc1ccc2c(c1)OCO2`, with 0.16%.
Take `CC1CCc2c(sc3c2C2=NS(=O)(=O)CCN2C=N3)C1` (configuration not stated): the inhibition is 0.15%.
